# Measurements published in PubChem BioAssay AID720506 (National Center for Advancing Translational Sciences (NCATS), 2013).
# Out of some 2,300 compounds screened, about 95 (4%) were called active. Where a call stands in place of a potency, no number is given. Inconclusive results (about 17%) are left out. This is one part of a sample in which actives are shown more often than they occur. The call rests on the fitted dose curve; in most records, active means well fitted activation curve with a large enough effect; inconclusive means small, poorly fitted or top-dose-only effect; inactive means flat fitted curve, though single readings scatter.
# Target: D(3) dopamine receptor (Homo sapiens) (UniProt P35462)
# Test: qHTS of D3 Dopamine Receptor Agonist: D3 Dopamine Receptor B-arrestin Agonist Confirmatory Assay; further: nearly all actives have a fitted effect of over 70% in size
# Conditions: DiscoveRx D3 beta-arrestin cells, luminescence, 90 min; series mostly up to 76.9 µM
# Description: D3 DARs represent a very important target for the treatment of several neuropsychiatric disorders. Indeed, one of the most promising therapeutic applications for the D3 DAR is in the area of addiction and related disorders. […] These findings have been observed with a number of addictive substances including cocaine, amphetamine, nicotine, and alcohol. […] Increased D3 DAR activity can thus lead to neuroprotective and neurorestorative actions in the CNS. […] This assay is used to confirm the activity of the identified D3 dopamine receptor agonist. Activation is the desired outcome for this assay. NIH Molecular Libraries Probe Production Centers Network [MLPCN] NIH Chemical Genomics Center [NCGC] MLPCN Grant: NS064831 Assay Submitter (PI): David Sibley
# Freshly passaged DiscoveRx D3 cells are plated in 1536 well white, solid bottom plates at a density of 1500 cells/well in 3microl of complete media. After an overnight incubation at 37 degrees C in 5% CO2, cells are loaded with 23nl of test compound from the compound library (as well as dopamine controls) using a 1536 pintool and incubated at 37 degrees C for 90 minutes. Two microliters of DiscoveRx reagent is then added to all cells, and they are incubated for an additional 30 - 60 minutes at room temperature. Following incubation, luminescence is measured on a ViewLux CCD-based luminometer reader using a 20 sec exposure time.
# Potency means the concentration at half of the fitted maximal effect.
# Chain of D(3) dopamine receptor (Homo sapiens) (P35462 whole entry, looked up): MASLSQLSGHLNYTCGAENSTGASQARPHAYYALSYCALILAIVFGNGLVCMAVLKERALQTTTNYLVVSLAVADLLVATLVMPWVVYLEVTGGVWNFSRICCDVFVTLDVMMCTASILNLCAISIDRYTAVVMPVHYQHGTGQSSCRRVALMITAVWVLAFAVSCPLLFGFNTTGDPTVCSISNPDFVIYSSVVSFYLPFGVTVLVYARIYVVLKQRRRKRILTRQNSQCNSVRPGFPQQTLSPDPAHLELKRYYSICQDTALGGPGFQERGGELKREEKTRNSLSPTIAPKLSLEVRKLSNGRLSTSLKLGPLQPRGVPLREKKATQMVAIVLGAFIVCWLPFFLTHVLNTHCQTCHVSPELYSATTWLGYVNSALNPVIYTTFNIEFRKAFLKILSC
row,Structure (SMILES),Potency
1,CNC(=O)NC(=O)C(C)N1CCN(C/C=C/c2ccccc2)CC1 (stereo not drawn),inactive
2,O=c1oc(-c2ccccc2NS(=O)(=O)c2ccc(Cl)cc2)nc2ccccc12,inactive
3,COc1cccc(NC(=O)C2CCCN(c3ncnc4c3nc3n4CCCCC3)C2)c1 (stereo not drawn),inactive
4,O=C(CCCn1c(=O)[nH]c2cc(Cl)ccc2c1=O)NCCN1CCN(c2ccccc2)CC1,inactive
5,O=C(c1c(F)cccc1F)N1CCN(S(=O)(=O)c2ccc3c(c2)OCCO3)CC1,inactive
6,Cc1cnc(C(=O)N2CCCC(N3CCN(c4ccccc4F)CC3)C2)cn1 (stereo not drawn),inactive
7,CCC(CC)NC(=O)/C=C/c1cccc([N+](=O)[O-])c1,inactive
8,CC(CCc1ccccc1)NCC(O)c1cccc([N+](=O)[O-])c1 (stereo not drawn),inactive
9,O=C(NCCCN1CCN(c2ccccc2F)CC1)C1CCC(=O)N1C1CCCCC1 (stereo not drawn),inactive
10,COc1cccc(OC)c1OCCN1CCN(C(=O)c2ccco2)CC1,0.631 µM (active)
11,O=C(CCN1CCN(C/C=C/c2ccccc2)CC1)Nc1ccccc1Cl,inactive
12,NS(=O)(=O)c1ccc(CCNC(=O)NC2CCCCC2)cc1,inactive
13,CCn1cc(C(=O)N2CCN(Cc3ccc4c(c3)OCO4)CC2)c2cc(OC)c(OC)cc2c1=O,inactive
14,OC(COCc1ccco1)CN1CCN(c2ccccc2)CC1 (stereo not drawn),inactive
15,CCOC(=O)[C@H]1[C@H]2COc3ccc(C)cc3[C@@H]2N2C(=O)CN(Cc3ccc(F)cc3)C(=O)[C@@]12C,inactive
16,O=C(O[C@H]1[C@H](Cc2ccccc2)NS(=O)(=O)[C@H]2C[C@@H]3C=C[C@]12O3)c1ccc([N+](=O)[O-])cc1,inactive
17,Nc1nonc1-n1nnc(C(=O)N/N=C/c2ccc(Cl)cc2)c1-c1ccc2c(c1)OCO2,inactive
18,COC(c1ccccc1)c1nnc(CCC(=O)N2CCN(CCOc3ccccc3)CC2)o1 (stereo not drawn),2.82 µM (active)
19,Cc1c(CC(=O)N2CCN(C(=O)C3COc4ccccc4O3)CC2)c(=O)oc2c(O)c(O)ccc12 (stereo not drawn),28.2 µM (active)
20,O=C(Nc1ccc(F)cc1F)N1CCCN(CCOc2ccccc2)CC1,inactive
21,O=C(CNCc1cccs1)Nc1cc(S(=O)(=O)N2CCCC2)ccc1Cl,17.8 µM (active)
22,COc1cc(OC)c2ccc(=O)oc2c1C(CCN1CCN(c2ccccc2)CC1)c1ccc2c(c1)OCO2 (stereo not drawn),inactive
23,O=C(OCc1nc2ccccc2[nH]1)C1CCCCC1,inactive
24,O=C(Cc1csc(Nc2nc(=S)[nH]c3ccccc23)n1)NCCCN1CCN(c2cccc(Cl)c2)CC1,inactive
25,Cc1n[nH]c(C)c1S(=O)(=O)N1CCCC(C(=O)NCC2COc3ccccc3O2)C1 (stereo not drawn),inactive

row,Structure (SMILES),Potency
1,C/C(=N\NC(=S)NC1CCCCC1)c1ccc(C)o1,inactive
2,CC(C)CCN1CCN(Cc2cn[nH]c2C2CCCCC2)CC1CCO (stereo not drawn),inactive
3,NS(=O)(=O)c1ccc(CCNS(=O)(=O)c2cccc3cccnc23)cc1,inactive
4,CCn1c(=O)cc(OCC(=O)NCCCN2CCN(c3cccc(Cl)c3)CC2)c2ccccc21,inactive
5,CCCN(CC(=O)Nc1ccccc1C)C(=O)c1ccc2[nH]c3c(c2c1)CC(C)CC3 (stereo not drawn),inactive
6,CCN(CCCNC(=O)c1ccc2c(c1)NC(=O)CN2C)c1cccc(C)c1,inactive
7,CCn1c(=O)n(CC)c2cc(N3CCCC3)c(NC(=O)c3ccccc3Br)cc21,inactive
8,O=c1cc(CCl)nc2scc(-c3ccccc3)n12,inactive
9,OC(COc1cccc2ccccc12)CN1CCN(c2ccccn2)CC1 (stereo not drawn),8.91 µM (active)
10,O=C(NC(=O)c1ccccc1)Nc1ccccc1O,inactive
11,Cc1cc(C)n2nc(C(=O)N3CCN(Cc4ccc5c(c4)OCO5)CC3)nc2n1,inactive
12,Cc1c(CN2CC[C@@H](N3CCN(c4ccccn4)CC3)[C@H](O)C2)[nH]c2ccc(F)cc12,28.2 µM (active)
13,CC[C@H](C)C(=O)N[C@H]1CCCN1C(=O)/C=C/c1ccccc1,inactive
14,CC(=O)OC(C)C[N+](C)(C)C (stereo not drawn),inactive
15,Cc1ccc(O)c(-c2cc(C(=O)Nc3c(C)n(C)n(-c4ccccc4)c3=O)[nH]n2)c1,inactive
16,O=C(CN1CCN(S(=O)(=O)c2cc(Cl)ccc2Cl)CC1)c1ccc(O)c(O)c1,35.5 µM (active)
17,O=C(CSC1CC(=O)N(CCc2ccccc2)C1=O)Nc1ccc(Cl)cc1 (stereo not drawn),inactive
18,O=C(CC1NCCc2ccccc21)Nc1cccc(Cl)c1 (stereo not drawn),inactive
19,O=C(c1ccc2c(c1)OCCO2)C1CCN(S(=O)(=O)c2cccc(F)c2)CC1,inactive
20,COc1ccc([C@H]2CC(=O)C=C(c3ccc(CO)cc3)C2)cc1,inactive
21,O=C(C1CC(=O)N(c2ccc(F)cc2)C1)N1CCN(c2ccccc2)CC1 (stereo not drawn),inactive
22,O=C1CC[C@H](O)CCN1[C@H](CSc1ccc(Br)cc1)Cc1ccccc1,inactive
23,[O-][N+]12CCCCC1CCCC2CO (stereo not drawn),inactive
24,O=S(=O)(c1ccc(F)cc1)N1CC=C(c2ccccc2)CC1,inactive
25,CCC(=O)c1ccc(OCC(=O)Nc2ccc(N3CCCCC3)cc2)cc1,inactive

row,Structure (SMILES),Potency
1,CC(C)(C)C(=O)OCc1nc(-c2ccc(O)c(O)c2)cs1,11.2 µM (active)
2,O=C1C=C(c2cccc(Br)c2)C[C@@H](c2ccc(F)cc2)C1,inactive
3,O=C(CN1CCN(c2ncccn2)CC1)Nc1ccccc1C(F)(F)F,inactive
4,CN(C)CCOC(=O)C(c1ccccc1)C1(O)CCCC1 (stereo not drawn),inactive
5,CN(CCO)S(=O)(=O)c1ccc2c(c1)C(=O)c1cc(S(=O)(=O)N(C)CCO)ccc1-2,inactive
6,Cc1ccccc1N1CCN(CCCOc2ccc3c(C)cc(=O)oc3c2)CC1,inactive
7,CCCN1CC=C2C(C#N)=C(N)C(C#N)(C#N)C(c3cc(OC)ccc3OC)C2C1 (stereo not drawn),inactive
8,O=C(CN1CCN(c2ccccn2)CC1)NC1CCCCC1,inactive
9,CC(CCc1ccc(O)cc1)NCc1ccc(Cl)cc1Cl (stereo not drawn),1.78 µM (active)
10,COc1cc(OC)c(-n2cc(-c3ccc(Cl)cc3)[nH]c2=O)cc1Cl,inactive
11,O=C1c2cccc3cccc(c23)N1CN1CCN(c2ccccn2)CC1,inactive
12,COc1ccc(CC(NC(C)=O)C(=O)N2CCN(C(=O)Nc3cccc(Cl)c3)CC2)cc1OC (stereo not drawn),inactive
13,Cc1cc(C(=O)NNC(=O)c2ccccc2O)c(C)o1,inactive
14,CNCC(O)c1ccc(O)c(O)c1 (stereo not drawn),inactive
15,CN1CCN(S(=O)(=O)c2cccc(C(=O)Nc3sccc3C#N)c2)CC1,inactive
16,CS(=O)(=O)N1CCC(C(=O)N2CCN(c3ccccc3)CC2)CC1,inactive
17,COc1ccc(N2CCN(Cc3cc(=O)oc4ccc5ccccc5c34)CC2)cc1,inactive
18,O=C(NC1CCCCC1)c1ccc2c(=O)n(CC3CCCO3)c(=O)[nH]c2c1 (stereo not drawn),inactive
19,CCCCC(=O)NNC(=S)NC(=O)C(c1ccccc1)c1ccccc1,inactive
20,O=C(CCN1CCN(c2ccccc2)CC1)NNC(=S)Nc1ccccc1,inactive
21,COc1ccc(NC(C)=O)cc1NC(=O)CN1CCN(c2ccccn2)CC1,inactive
22,CC(C)(C)n1ncc2c(=O)n(Cc3c(Cl)cccc3Br)cnc21,inactive
23,O=C(Nc1cccnc1Cl)c1cc(-c2cccc(Cl)c2)on1,inactive
24,Cc1cccc(OCC(=O)NCC(=O)N/N=C/c2ccc(N(C)C)cc2)c1,inactive
25,O=C(c1ccccc1)c1ccc(OCC(O)CN2CCCC2)cc1 (stereo not drawn),inactive

row,Structure (SMILES),Potency
1,O=C(CCn1c(=O)[nH]c2ccccc2c1=O)NCCCN1CCN(c2cccc(Cl)c2)CC1,inactive
2,Cc1c(C(=O)Nc2cccc(-c3nnc4n3CCCCC4)c2)oc2ccccc12,inactive
3,CC(=C1C(=O)c2ccccc2C1=O)N1CCN(c2ccccn2)CC1,inactive
4,Cc1cc(C)c(/C=C2\C(=O)Nc3ccccc32)[nH]1,inactive
5,CC(=O)C[C@@H](O)CC(=O)[C@H]1OC(=O)CCCCCCc2ccccc21,inactive
6,CN1CCC(CN)(N2CCN(c3ccccc3)CC2)CC1,inactive
7,CC(=O)Nc1ccc(OCC(O)CN2CCN(c3ccccc3Cl)CC2)cc1 (stereo not drawn),inactive
8,OCC[C@H]1C[C@H](O)[C@@H](O)[C@]2(Cc3ccccc3CO2)O1,inactive
9,CCC(=O)Nc1ccc(C(=O)N2CCN(C(=O)c3ccco3)CC2)cc1,inactive
10,CC(OC(=O)/C=C/c1ccccc1)C(=O)NC1CCCCC1C (stereo not drawn),inactive
11,CS/C(=C\C(=O)c1ccco1)Nc1ccccc1Cl,inactive
12,COc1ccc([C@H]2CC(=O)C=C(c3ccc(OC(F)(F)F)cc3)C2)cc1OC,inactive
13,Cc1ccc(S(=O)(=O)N2CC(O)C[C@H]2C(=O)OCC(=O)Nc2ccc(N3CCOCC3)cc2)cc1C (stereo partly drawn),inactive
14,O=C1c2ccccc2S(=O)(=O)N1CC(O)Cn1c2ccccc2c2ccccc21 (stereo not drawn),inactive
15,O=C(COc1coc(CN2CCN(c3ccccc3)CC2)cc1=O)Nc1ccccc1F,inactive
16,CC(C)c1ccc2c(c1)c(SC(C)(C)C)c(CC(C)(C)C(=O)O)n2Cc1ccc(Cl)cc1,inactive
17,CC1(C)CC(=O)C=C(c2ccc3ncccc3c2)C1,inactive
18,COc1ccc(C2NC(=O)C(=O)/C2=C(\O)c2ccc(Cl)cc2)cc1OC (stereo not drawn),inactive
19,COc1ccc(S(=O)(=O)N2CCSCC2)cc1,inactive
20,Cc1cccc(C)c1NC(=O)CNC(=O)c1ccc2c(c1)OCCO2,inactive
21,Cn1c(C(=O)NCCCN2CCN(c3cccc(Cl)c3)CC2)cc2c(=O)n(C)c3ccccc3c21,inactive
22,Cc1ccccc1Nc1nc(N)nc(CN2CCN(c3ccccn3)CC2)n1,inactive
23,O=C(c1c(Cl)cccc1Cl)N1CCN(c2cccc3[nH]ccc23)CC1,inactive
